From the supplement of paper PMC10849652
The full data set covers some 7,900 targets. This sample favours those with a hit. About 0.6% of all pairs of compound and target were hits.

Key:
Experiment in all cases: log2 fold change, soluble protein after heating vs DMSO (PISA); higher = thermal stabilisation; K562 cells, 10 uM, 30 min; active = over 0.2 and 3.5 SD of the protein, either way, in both replicates (recomputed)
[1] = compound: NC(=O)Nc1cc(-c2cccc(F)c2)sc1C(=O)N[C@H]1CCCNC1
Procedure, shortened: (§1)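 Quantification of soluble protein used TMTpro 16plex LC-MS/MS, with channel sums equalised. Samples were the supernatant after 21,000xg for 90 min of pooled aliquots from K562 cells (2×10^6 cells/mL) treated with 10 μM compound for 30 min, heated for 3 min over 48°C-58°C, and extracted in PBS with 0.5% NP-40 at 4°C. Values, from duplicates, describe thermal stability against control samples on a log2 fold-change scale.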

[2] = compound: NC(=O)c1cnc(N[C@@H]2CCCC[C@@H]2N)nc1Nc1cccc(-n2nccn2)c1
Procedure, shortened: as §1

[3] = compound: NC1(c2ccc(-c3nc4ccn5c(=O)[nH]nc5c4cc3-c3ccccc3)cc2)CCC1
Procedure, shortened: as §1

[4] = compound: NCC(=O)Nc1ccc(-n2nc(C(F)(F)F)cc2-c2ccc3c(ccc4ccccc43)c2)cc1
Procedure, shortened: as §1

entinostat = compound: Nc1ccccc1NC(=O)c1ccc(CNC(=O)OCc2cccnc2)cc1 [entinostat]
Procedure, shortened: as §1

vorinostat = compound: O=C(CCCCCCC(=O)Nc1ccccc1)NO [vorinostat]
Procedure, shortened: as §1

citarinostat = compound: O=C(CCCCCCNC(=O)c1cnc(N(c2ccccc2)c2ccccc2Cl)nc1)NO [citarinostat]
Procedure, shortened: as §1

silmitasertib = compound: O=C(O)c1ccc2c(c1)nc(Nc1cccc(Cl)c1)c1ccncc12 [silmitasertib]
Procedure, shortened: as §1

[5] = compound: O=C1NC(=O)C(c2cnc3ccccn23)=C1c1cn2c3c(cc(F)cc13)CN(C(=O)N1CCCCC1)CC2
Procedure, shortened: as §1

[6] = compound: c1cc(OCCN2CCCCC2)cc(-c2n[nH]c3ccc(-c4nnc[nH]4)cc23)c1
Procedure, shortened: as §1

entospletinib = compound: c1cn2cc(-c3ccc4cn[nH]c4c3)nc(Nc3ccc(N4CCOCC4)cc3)c2n1 [entospletinib]
Procedure, shortened: as §1

Measured: log2 fold change

ABITRAM (UniProt Q9NX38)
Sequence of UniProt Q9NX38 (Q9NX38 whole entry, looked up): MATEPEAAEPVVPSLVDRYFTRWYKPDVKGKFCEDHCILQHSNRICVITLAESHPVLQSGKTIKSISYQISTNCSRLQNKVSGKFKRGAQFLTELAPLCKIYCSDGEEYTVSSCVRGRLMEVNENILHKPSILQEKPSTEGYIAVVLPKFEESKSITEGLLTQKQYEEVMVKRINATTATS
inactive: [1] -0.018 | [2] -0.12 | [3] -0.194 | [4] 0.008 | entinostat 0.008 | vorinostat -0.089 | citarinostat 0.046 | silmitasertib 0.094 | [5] -0.015 | [6] -0.006 | entospletinib -0.052

ATF1 (UniProt P18846)
inactive: [1] 0.038 | [2] 0.096 | [3] 0.063 | [4] 0.127 | entinostat 0.066 | vorinostat -0.102 | citarinostat 0.144 | silmitasertib -0.146 | [6] -0.091 | entospletinib -0.006
active: [5] 0.372

ADK (UniProt P55263)
inactive: [1] -0.071 | [2] 0.07 | [3] 0.12 | [4] -0.04 | entinostat -0.087 | vorinostat -0.044 | citarinostat -0.02 | silmitasertib 0.011 | [5] 0.232 | [6] 0.158 | entospletinib 0.082

AHSA1 (UniProt O95433)
Sequence of UniProt O95433 (O95433 whole entry, looked up): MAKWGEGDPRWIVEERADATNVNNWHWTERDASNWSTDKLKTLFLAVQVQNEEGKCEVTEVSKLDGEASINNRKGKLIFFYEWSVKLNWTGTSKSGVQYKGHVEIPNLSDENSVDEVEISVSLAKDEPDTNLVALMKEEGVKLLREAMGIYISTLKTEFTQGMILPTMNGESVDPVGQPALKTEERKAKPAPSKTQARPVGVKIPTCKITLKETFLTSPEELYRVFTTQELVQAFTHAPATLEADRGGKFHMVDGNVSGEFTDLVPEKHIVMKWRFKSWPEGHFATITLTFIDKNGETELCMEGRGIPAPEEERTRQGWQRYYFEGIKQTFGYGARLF
inactive: [1] -0.002 | [2] -0.005 | [3] -0.131 | [4] -0.043 | entinostat 0.022 | vorinostat 0.013 | citarinostat 0.026 | silmitasertib 0.019 | [5] -0.009 | [6] -0.003 | entospletinib -0.017

ABHD16A (UniProt O95870)
inactive: [1] -0.026 | [2] 0.026 | [3] 0.113 | [4] 0.049 | entinostat -0.02 | vorinostat 0.055 | citarinostat 0.026 | silmitasertib -0.022 | [5] 0.005 | [6] 0.008 | entospletinib 0.002

ATP6V1F isoform 2 (UniProt Q16864)
inactive: [1] 0.175 | [2] 0.221 | [3] -0.078 | [4] 0.143 | entinostat 0.087 | vorinostat -0.092 | citarinostat 0.026 | silmitasertib -0.042 | [5] -0.073 | [6] 0.026 | entospletinib 0.027

ACP2 (UniProt P11117)
inactive: [1] -0.014 | [2] 0.002 | [3] -0.124 | [4] 0.018 | entinostat -0.01 | vorinostat -0.003 | citarinostat 0.05 | silmitasertib 0.069 | [5] -0.052 | [6] -0.102 | entospletinib -0.004

ALDH2 (UniProt P05091)
Sequence of UniProt P05091 (P05091 whole entry, looked up): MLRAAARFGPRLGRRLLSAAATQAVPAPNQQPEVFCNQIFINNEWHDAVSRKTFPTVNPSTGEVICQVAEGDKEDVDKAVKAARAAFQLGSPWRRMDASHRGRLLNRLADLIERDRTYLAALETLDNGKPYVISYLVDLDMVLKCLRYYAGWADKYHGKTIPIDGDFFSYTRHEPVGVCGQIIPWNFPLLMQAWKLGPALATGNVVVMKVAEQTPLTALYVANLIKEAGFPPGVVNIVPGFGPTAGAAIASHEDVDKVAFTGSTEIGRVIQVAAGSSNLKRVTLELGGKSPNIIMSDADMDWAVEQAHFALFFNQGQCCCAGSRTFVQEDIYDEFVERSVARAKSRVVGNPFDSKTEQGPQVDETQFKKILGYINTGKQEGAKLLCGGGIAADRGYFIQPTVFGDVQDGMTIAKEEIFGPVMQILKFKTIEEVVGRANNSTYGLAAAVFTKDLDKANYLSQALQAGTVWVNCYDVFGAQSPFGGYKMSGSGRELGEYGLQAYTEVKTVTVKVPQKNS
inactive: [1] 0.012 | [2] -0.039 | [3] -0.046 | [4] -0.016 | entinostat -0.007 | citarinostat 0.043 | silmitasertib -0.038 | [5] -0.001 | [6] -0.023 | entospletinib -0.025
active: vorinostat 0.216

BRD8 (UniProt Q9H0E9)
inactive: [1] 0.008 | [2] -0.107 | [3] 0.038 | [4] -0.014 | entinostat -0.041 | vorinostat -0.125 | citarinostat -0.12 | silmitasertib 0.038 | [5] 0.022 | [6] -0.059 | entospletinib 0.031

ABCB6 (UniProt Q9NP58)
active: [3] -0.456
inactive: [1] 0.005 | [2] -0.111 | [4] -0.015 | entinostat -0.011 | vorinostat 0.044 | citarinostat 0.063 | silmitasertib 0.018 | [5] -0.047 | [6] -0.021 | entospletinib 0.026

ACSL1 (UniProt P33121)
inactive: [1] -0.058 | [2] -0.015 | [3] -0.091 | [4] -0.003 | entinostat -0.034 | vorinostat 0.004 | citarinostat 0.071 | silmitasertib 0.029 | [5] -0.038 | [6] -0.022 | entospletinib -0.006

ADRM1 (UniProt Q16186)
Sequence of UniProt Q16186 (Q16186 whole entry, looked up): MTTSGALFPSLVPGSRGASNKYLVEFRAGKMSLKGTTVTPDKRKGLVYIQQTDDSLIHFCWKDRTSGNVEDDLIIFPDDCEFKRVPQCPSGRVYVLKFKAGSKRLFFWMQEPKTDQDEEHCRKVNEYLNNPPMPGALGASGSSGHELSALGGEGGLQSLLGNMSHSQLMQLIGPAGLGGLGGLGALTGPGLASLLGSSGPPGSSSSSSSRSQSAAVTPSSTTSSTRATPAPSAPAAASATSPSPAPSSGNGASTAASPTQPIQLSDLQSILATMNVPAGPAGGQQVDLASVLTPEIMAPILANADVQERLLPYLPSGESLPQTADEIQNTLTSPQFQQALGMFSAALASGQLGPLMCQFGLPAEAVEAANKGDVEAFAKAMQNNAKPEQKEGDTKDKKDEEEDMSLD
inactive: [1] -0.009 | [2] -0.045 | [3] -0.058 | [4] 0.006 | entinostat -0.012 | vorinostat 0.038 | citarinostat 0.067 | silmitasertib 0 | [5] 0.064 | [6] -0.052 | entospletinib -0.079

BCCIP (UniProt Q9P287)
Sequence of UniProt Q9P287 (Q9P287 whole entry, looked up): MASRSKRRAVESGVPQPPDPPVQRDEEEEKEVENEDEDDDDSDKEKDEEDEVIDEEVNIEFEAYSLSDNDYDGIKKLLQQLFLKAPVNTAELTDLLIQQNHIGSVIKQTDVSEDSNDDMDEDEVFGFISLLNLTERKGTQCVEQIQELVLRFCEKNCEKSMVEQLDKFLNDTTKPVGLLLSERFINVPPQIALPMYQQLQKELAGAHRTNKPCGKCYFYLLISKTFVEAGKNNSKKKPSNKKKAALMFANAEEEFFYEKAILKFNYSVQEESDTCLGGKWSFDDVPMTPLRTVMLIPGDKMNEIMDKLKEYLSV
inactive: [1] 0.023 | [2] -0.008 | [3] -0.006 | [4] -0.04 | entinostat -0.052 | vorinostat 0.045 | citarinostat 0.022 | silmitasertib 0.049 | [5] -0.012 | [6] -0.079 | entospletinib -0.036

ALKBH5 (UniProt Q6P6C2)
inactive: [1] 0.031 | [2] -0.021 | [3] 0.102 | [4] 0.052 | entinostat -0.076 | vorinostat 0.18 | citarinostat 0.109 | silmitasertib 0.033 | [5] 0.076 | [6] 0.042 | entospletinib -0.03

ACBD6 (UniProt Q9BR61)
inactive: [1] -0.089 | [2] -0.077 | [3] -0.006 | [4] 0.001 | entinostat -0.048 | vorinostat 0.086 | citarinostat 0.084 | silmitasertib 0.134 | [5] 0.022 | [6] 0.271 | entospletinib 0.035

AP2M1 (UniProt Q96CW1)
active: [1] -0.293 | [5] -0.237
inactive: [2] 0.004 | [3] 0.012 | [4] -0.003 | entinostat -0.007 | vorinostat 0.06 | citarinostat -0.004 | silmitasertib 0.029 | [6] -0.209 | entospletinib 0.025

APLP2 (UniProt Q06481)
Sequence of UniProt Q06481 (Q06481 whole entry, looked up): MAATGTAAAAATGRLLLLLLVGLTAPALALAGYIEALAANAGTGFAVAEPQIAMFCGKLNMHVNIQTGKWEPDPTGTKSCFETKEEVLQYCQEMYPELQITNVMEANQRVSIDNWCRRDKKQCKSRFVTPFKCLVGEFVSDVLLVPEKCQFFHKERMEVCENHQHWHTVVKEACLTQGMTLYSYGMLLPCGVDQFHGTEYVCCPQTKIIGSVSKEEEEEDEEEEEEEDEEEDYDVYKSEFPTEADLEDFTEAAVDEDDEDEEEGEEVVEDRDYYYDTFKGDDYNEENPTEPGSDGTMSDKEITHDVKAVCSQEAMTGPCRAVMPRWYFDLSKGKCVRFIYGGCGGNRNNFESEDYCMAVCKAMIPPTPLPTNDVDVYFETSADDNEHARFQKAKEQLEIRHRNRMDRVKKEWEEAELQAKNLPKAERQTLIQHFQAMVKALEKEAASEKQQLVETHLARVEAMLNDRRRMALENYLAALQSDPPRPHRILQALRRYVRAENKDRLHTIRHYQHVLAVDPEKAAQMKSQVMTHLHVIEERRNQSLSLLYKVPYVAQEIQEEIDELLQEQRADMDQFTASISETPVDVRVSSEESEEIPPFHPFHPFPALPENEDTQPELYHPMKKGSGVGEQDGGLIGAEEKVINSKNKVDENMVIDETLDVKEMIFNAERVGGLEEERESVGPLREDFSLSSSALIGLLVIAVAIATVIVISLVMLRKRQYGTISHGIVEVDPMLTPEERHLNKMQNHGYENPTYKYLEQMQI
inactive: [1] -0.13 | [2] -0.021 | [3] 0.036 | [4] 0.054 | entinostat -0.063 | vorinostat -0.035 | citarinostat 0.02 | silmitasertib 0 | [5] 0.074 | [6] 0.046 | entospletinib -0.009

ATP13A2 (UniProt Q9NQ11)
Sequence of UniProt Q9NQ11 (Q9NQ11 whole entry, looked up): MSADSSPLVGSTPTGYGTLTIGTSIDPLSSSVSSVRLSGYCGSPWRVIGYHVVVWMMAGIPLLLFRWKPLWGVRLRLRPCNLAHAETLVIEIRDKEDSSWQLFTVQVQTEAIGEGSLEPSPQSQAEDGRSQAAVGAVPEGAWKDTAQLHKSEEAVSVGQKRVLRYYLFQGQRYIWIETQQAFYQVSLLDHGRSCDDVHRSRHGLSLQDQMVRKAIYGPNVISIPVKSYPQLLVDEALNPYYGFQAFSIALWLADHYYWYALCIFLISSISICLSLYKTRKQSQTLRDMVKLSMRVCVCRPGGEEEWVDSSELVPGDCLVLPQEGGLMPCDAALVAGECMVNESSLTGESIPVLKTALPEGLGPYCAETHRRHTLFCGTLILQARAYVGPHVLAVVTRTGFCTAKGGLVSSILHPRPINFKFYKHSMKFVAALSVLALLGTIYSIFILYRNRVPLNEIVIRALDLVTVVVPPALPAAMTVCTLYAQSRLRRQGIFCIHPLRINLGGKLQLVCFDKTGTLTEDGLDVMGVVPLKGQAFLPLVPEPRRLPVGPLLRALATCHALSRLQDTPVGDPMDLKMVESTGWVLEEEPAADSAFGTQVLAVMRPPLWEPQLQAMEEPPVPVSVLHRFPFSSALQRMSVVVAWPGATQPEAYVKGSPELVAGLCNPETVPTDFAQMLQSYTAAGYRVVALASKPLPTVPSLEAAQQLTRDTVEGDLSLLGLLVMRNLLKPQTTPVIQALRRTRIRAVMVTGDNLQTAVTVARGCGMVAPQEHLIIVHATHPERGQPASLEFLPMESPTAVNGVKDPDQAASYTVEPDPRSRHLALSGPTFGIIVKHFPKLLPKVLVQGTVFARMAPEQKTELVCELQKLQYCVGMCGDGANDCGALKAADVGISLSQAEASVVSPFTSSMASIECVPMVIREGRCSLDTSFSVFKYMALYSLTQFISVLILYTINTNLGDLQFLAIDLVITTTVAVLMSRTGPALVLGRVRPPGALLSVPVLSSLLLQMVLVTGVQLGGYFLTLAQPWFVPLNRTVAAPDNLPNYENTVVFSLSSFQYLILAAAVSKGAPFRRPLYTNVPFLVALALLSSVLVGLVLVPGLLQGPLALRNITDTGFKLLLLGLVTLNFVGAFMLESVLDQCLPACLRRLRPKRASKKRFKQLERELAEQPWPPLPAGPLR
inactive: [1] 0.032 | [2] 0.01 | [4] 0.064 | entinostat -0.005 | vorinostat 0.005 | citarinostat -0.054 | silmitasertib 0.026 | [5] -0.052 | [6] -0.025 | entospletinib -0.115
active: [3] -0.336

ANKRD29 (UniProt Q8N6D5)
inactive: [1] -0.044 | [2] -0.181 | [3] -0.337 | [4] -0.119 | entinostat -0.03 | vorinostat 0.061 | citarinostat -0.002 | silmitasertib 0.039 | [5] -0.2 | [6] -0.051 | entospletinib -0.152

AGPAT3 isoform 3 (UniProt Q9NRZ7)
inactive: [1] 0.008 | [2] -0.044 | [3] -0.141 | [4] -0.041 | entinostat 0.004 | vorinostat 0.004 | citarinostat 0.029 | silmitasertib 0.008 | [5] -0.079 | [6] -0.044 | entospletinib -0.017

AP2A2 isoform 2 (UniProt O94973)
inactive: [1] -0.155 | [2] 0.052 | [3] -0.003 | [4] -0.013 | entinostat 0.002 | vorinostat 0.034 | citarinostat -0.023 | silmitasertib -0.016 | [5] -0.113 | [6] -0.156 | entospletinib 0.059

ATG9A (UniProt Q7Z3C6)
Sequence of UniProt Q7Z3C6 (Q7Z3C6 whole entry, looked up): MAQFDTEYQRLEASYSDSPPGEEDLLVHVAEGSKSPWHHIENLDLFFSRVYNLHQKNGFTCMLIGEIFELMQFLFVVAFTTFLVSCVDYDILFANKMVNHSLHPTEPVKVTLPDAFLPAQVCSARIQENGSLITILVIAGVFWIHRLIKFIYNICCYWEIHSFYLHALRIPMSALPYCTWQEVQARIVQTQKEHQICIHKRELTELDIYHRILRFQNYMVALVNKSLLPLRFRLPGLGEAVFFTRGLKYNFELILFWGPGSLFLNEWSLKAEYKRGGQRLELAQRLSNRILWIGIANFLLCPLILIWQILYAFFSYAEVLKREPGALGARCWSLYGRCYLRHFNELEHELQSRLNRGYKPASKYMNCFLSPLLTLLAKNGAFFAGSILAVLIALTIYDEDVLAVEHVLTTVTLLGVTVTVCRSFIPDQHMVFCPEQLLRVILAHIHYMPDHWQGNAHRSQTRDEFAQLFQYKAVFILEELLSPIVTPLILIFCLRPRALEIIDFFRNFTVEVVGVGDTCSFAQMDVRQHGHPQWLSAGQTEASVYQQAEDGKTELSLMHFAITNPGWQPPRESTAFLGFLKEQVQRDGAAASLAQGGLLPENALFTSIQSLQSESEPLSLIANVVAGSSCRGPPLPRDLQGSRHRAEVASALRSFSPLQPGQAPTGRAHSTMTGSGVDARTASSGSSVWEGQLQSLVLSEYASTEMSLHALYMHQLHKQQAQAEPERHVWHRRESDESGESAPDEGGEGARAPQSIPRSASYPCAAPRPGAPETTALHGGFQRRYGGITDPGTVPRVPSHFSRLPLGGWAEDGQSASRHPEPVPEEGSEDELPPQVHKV
inactive: [1] 0.019 | [2] 0 | [3] -0.262 | [4] 0.038 | entinostat 0.008 | vorinostat 0.061 | citarinostat 0.059 | silmitasertib -0.023 | [5] 0.019 | [6] -0.013 | entospletinib -0.025

ANAPC2 (UniProt Q9UJX6)
inactive: [1] 0.079 | [2] -0.025 | [3] -0.063 | [4] -0.023 | entinostat 0.02 | vorinostat 0.074 | citarinostat 0.124 | silmitasertib 0.087 | [5] 0.027 | [6] -0.049 | entospletinib -0.001

ALG11 (UniProt Q2TAA5)
inactive: [1] -0.052 | [2] 0.032 | [3] -0.093 | [4] -0.019 | entinostat 0.01 | vorinostat -0.038 | citarinostat 0.039 | silmitasertib 0.008 | [5] -0.002 | [6] -0.08 | entospletinib -0.005

ATP9B (UniProt O43861)
active: [1] -0.58
inactive: [2] -0.028 | [3] 0.052 | [4] -0.029 | entinostat -0.24 | vorinostat -0.044 | citarinostat 0.135 | silmitasertib 0.071 | [5] 0.029 | [6] -0.048 | entospletinib -0.134

ARL2BP (UniProt Q9Y2Y0)
inactive: [1] -0.056 | [2] -0.108 | [3] -0.129 | [4] -0.088 | entinostat -0.057 | vorinostat 0.132 | citarinostat 0.006 | silmitasertib -0.02 | [5] 0.108 | [6] 0.046 | entospletinib -0.06

ATAD3A isoform 2 (UniProt Q9NVI7)
inactive: [1] 0.011 | [2] -0.088 | [3] -0.128 | [4] -0.088 | entinostat 0.053 | vorinostat 0.123 | citarinostat 0.076 | silmitasertib 0.051 | [5] 0.12 | [6] -0.127 | entospletinib 0.024

ATP6AP1 (UniProt Q15904)
Sequence of UniProt Q15904 (Q15904 whole entry, looked up): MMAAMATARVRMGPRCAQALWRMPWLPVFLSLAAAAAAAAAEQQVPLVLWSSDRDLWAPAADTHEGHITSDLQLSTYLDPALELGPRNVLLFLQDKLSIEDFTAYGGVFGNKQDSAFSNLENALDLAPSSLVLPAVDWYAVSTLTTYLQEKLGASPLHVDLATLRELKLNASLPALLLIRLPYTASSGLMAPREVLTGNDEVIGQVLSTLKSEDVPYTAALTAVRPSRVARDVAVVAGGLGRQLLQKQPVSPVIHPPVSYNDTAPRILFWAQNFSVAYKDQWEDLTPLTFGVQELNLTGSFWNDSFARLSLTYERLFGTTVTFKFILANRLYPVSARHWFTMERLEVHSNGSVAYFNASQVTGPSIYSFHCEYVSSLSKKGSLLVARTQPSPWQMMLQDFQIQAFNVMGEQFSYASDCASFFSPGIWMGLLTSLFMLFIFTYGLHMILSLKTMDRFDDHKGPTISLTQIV
inactive: [1] -0.033 | [2] -0.208 | [3] -0.149 | [4] -0.04 | entinostat 0.025 | vorinostat 0.063 | citarinostat 0.035 | silmitasertib 0.043 | [5] -0.005 | [6] -0.087 | entospletinib -0.012
